According to PubChem BioAssay (NCATS):
Results filed as inconclusive are left out. The source made the active and inactive calls. Unless noted, the call rests on the fitted dose curve; in most records, active means well fitted curve in the direction sought with a large enough effect; inconclusive means small, poorly fitted or top-dose-only effect, or another doubt; inactive means no such curve, though single readings can be large; an effect the other way counts as inactive or inconclusive.

Columns and labels:
[1] = biological target: Lysosomal acid glucosylceramidase (Homo sapiens) (UniProt P04062); experiment: Glucocerebrosidase-p2 (AID 348; in the data active means potency below about 10 µM; further: potency means the concentration at half of the fitted maximal effect); conditions: purified GBA, blue fluorogenic substrate, 40 min
Chain of Lysosomal acid glucosylceramidase (Homo sapiens) (P04062 whole entry, looked up): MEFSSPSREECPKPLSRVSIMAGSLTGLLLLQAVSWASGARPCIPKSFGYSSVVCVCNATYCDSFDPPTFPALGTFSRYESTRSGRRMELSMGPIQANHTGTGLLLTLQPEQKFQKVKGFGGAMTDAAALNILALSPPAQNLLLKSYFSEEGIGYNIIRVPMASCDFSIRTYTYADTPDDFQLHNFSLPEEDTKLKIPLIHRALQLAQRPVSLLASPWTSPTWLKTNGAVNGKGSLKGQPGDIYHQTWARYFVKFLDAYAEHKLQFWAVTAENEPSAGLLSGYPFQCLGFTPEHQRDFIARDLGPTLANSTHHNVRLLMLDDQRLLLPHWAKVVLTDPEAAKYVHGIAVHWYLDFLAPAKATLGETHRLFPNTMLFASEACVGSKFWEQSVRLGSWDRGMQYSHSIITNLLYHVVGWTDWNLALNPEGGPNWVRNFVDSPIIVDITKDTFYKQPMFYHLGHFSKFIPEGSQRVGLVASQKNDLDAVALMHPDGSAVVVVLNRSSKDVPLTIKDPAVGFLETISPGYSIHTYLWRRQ
In short: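 Compounds titrated from 0.6 nM upwards against 0.2 nM enzyme in pH 5.9 citric acid/KH2PO4, taurocholate, tween-20; blue fluorogenic substrate 80 uM, 40 min room temperature, stopped and read Ex 365/Em 440 for AC50.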

[2] = AP1 Signaling Pathway (AID 357; active means well fitted curve in either direction with a large enough effect, not every such curve was filed as active;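 further: ME-180 reporter cells stimulated with EGF at its EC50 level; on the % scale 0 is the no-effect control and ±100 the full control effect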); conditions: ME-180 AP-1-bla reporter, EGF-induced, beta-lactamase ratio, 5 h; at 7.69 µM (top of the series) unless noted
In short: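 AP-1-bla ME-180 cells, Opti-MEM + 0.5% dialyzed FBS, plated overnight 37 °C. Cpd titration + EC50 EGF, 5 h 37 °C. CCF4 2.5 h RT; ex 405, em 460/530 ratio → %activity, AC50.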

[3] = biological target: Cytochrome P450 1A2 (Homo sapiens) (UniProt P05177); experiment: p450-cyp1a2 (AID 410; calls by dose curve; further: potency means the concentration at half of the fitted maximal effect;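 on activity change, negative = inhibition: -100% = full effect of reference inhibitor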); conditions: recombinant CYP1A2, luciferin-ME demethylation, luminescence; series mostly up to 57 µM
Chain of Cytochrome P450 1A2 (Homo sapiens) (P05177 whole entry, looked up): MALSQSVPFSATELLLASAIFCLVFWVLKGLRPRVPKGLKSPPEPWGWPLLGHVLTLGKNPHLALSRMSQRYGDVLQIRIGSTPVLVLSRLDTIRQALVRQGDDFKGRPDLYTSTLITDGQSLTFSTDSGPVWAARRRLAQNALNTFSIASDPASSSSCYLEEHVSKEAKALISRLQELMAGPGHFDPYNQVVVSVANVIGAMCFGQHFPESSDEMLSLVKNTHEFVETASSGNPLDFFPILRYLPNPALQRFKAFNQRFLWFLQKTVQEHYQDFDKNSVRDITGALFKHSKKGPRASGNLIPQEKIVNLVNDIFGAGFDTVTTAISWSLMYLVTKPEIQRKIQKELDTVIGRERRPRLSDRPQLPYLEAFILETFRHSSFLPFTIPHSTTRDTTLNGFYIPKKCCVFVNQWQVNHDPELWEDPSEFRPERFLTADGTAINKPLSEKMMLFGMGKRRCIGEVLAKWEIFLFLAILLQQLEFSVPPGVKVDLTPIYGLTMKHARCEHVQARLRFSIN
In short: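 20nM CYP1A2 with 100uM Luciferin-ME (at Km) in 100mM KPO4; compound preincubated 10 min, NADPH regeneration added, 60 min at room temperature. Luciferin quantified by luminescence after detection reagent; normalized to 57 uM furafylline.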

[4] = NFAT Signaling Pathway (AID 444; active means well fitted curve in either direction with a large enough effect, not every such curve was filed as active;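 further: carbachol stimulus at about its EC50 of 1 µM final; on the % scale 0 is the no-effect control and ±100 the full control effect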); conditions: Jurkat NFAT-bla M1, carbachol, beta-lactamase ratio, 5 h; at 7.69 µM (top of the series) unless noted
In short: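 Read-out: CCF4 FRET ratio (460 nm/530 nm) after 1 h RT dye loading, used for %activity and AC50 from titration series. Cells: Jurkat NFAT-β-lactamase/M1 line, treated with compound plus 1 uM carbachol for 5 h, 37 °C.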

[5] = Stat Signaling Pathway (AID 446; active means well fitted curve in either direction with a large enough effect, not every such curve was filed as active;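 further: ME-180 cervical cancer cells given 40 pM IL-6 alongside compound; SIE-controlled beta-lactamase reporter measured as 460/530 nm FRET emission ratio; on the % scale 0 is the no-effect control and ±100 the full control effect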); conditions: ME-180 SIE beta-lactamase reporter, IL-6 stimulated, 5 h; at 7.69 µM (top of the series) unless noted
In short: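 Screening format detects activators and inhibitors alike: ME-180 SIE-bla cells stimulated at 40 pM IL-6 for 5 hrs with compound, then dual-emission beta-lactamase read at 405 nm excitation.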

[6] = biological target: Glucocorticoid receptor (Homo sapiens) (UniProt P04150); experiment: GR-GFP Redistribution (AID 450;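 active means compounds whose dose series gives a full or clear partial fitted curve of increased nuclear translocation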; further: potency means the concentration at half of the fitted maximal effect); conditions: U2OS GR-GFP nuclear translocation, laser cytometry, 2 h
Chain of Glucocorticoid receptor (Homo sapiens) (P04150 whole entry, looked up, the tested form may be a part): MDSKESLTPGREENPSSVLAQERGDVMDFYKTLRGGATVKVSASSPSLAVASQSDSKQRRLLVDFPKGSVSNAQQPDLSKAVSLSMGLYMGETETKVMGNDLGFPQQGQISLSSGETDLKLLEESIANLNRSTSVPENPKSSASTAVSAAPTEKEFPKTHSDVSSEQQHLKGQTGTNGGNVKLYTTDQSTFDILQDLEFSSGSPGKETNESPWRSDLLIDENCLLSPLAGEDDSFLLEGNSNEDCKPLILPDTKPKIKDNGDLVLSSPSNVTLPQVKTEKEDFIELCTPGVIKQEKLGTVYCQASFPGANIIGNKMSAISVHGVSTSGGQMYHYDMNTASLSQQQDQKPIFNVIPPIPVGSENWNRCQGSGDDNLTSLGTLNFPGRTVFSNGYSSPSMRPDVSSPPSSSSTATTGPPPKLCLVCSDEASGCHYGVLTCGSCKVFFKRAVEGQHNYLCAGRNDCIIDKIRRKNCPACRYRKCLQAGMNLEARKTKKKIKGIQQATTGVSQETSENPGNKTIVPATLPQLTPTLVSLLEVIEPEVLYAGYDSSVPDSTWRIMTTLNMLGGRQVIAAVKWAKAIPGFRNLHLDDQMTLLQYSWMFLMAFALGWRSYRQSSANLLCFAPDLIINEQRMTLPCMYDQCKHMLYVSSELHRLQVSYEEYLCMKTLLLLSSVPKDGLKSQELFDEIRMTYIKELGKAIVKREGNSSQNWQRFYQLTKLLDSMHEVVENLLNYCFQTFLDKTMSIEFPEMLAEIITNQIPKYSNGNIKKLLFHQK

[7] = biological target: Glucocorticoid receptor (Homo sapiens) (UniProt P04150); experiment: GR-EFC Redistribution (AID 451; calls by dose curve; further: potency means the concentration at half of the fitted maximal effect); conditions: CHO-K1 GR-EFC translocation, beta-gal luminescence, 2 h
In short: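 Translocation of GR-ED fusion to nuclear EA restores b-gal, read by luminescence after 1 h room-temperature detection. Engineered CHO-K1 biosensor cells, 1,000/well, exposed 2 h at 37 C to titrations up to 46 uM final.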

[8] = biological target: Mitogen-activated protein kinase 10 (Mus musculus) (UniProt Q61831); experiment: JNK3 AlphaScreen Assay (AID 530; active means well fitted curve in either direction with a large enough effect, not every such curve was filed as active;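 further: kinase came from lysate of stimulated human HepG2 cells; signal reports phosphorylation of biotinylated GST-cJun 1-79 at Ser73 with 10 µM ATP; on the % scale 0 is the no-effect control and ±100 the full control effect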); conditions: JNK3 lysate, c-Jun phosphorylation; series mostly up to 57.1 µM
In short: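 Compound titrations were preincubated 15 minutes at room temperature with substrate, antibody and pre-activated JNK3-containing HepG2 lysate. Reactions were started with 10 uM ATP and stopped with EDTA-containing bead buffer for AlphaScreen detection.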

[9] = biological target: Cytochrome P450 2C19 (Homo sapiens) (UniProt P33261); experiment: qHTS Assay for Inhibitors and Substrates of Cytochrome P450 2C19 (AID 899); conditions: recombinant CYP2C19, luciferin-H EGE luminescence; series mostly up to 57.1 µM; further: potency means the concentration at half of the fitted maximal effect; nearly all actives have a fitted effect of over 60% in size
Chain of Cytochrome P450 2C19 (Homo sapiens) (P33261 whole entry, looked up): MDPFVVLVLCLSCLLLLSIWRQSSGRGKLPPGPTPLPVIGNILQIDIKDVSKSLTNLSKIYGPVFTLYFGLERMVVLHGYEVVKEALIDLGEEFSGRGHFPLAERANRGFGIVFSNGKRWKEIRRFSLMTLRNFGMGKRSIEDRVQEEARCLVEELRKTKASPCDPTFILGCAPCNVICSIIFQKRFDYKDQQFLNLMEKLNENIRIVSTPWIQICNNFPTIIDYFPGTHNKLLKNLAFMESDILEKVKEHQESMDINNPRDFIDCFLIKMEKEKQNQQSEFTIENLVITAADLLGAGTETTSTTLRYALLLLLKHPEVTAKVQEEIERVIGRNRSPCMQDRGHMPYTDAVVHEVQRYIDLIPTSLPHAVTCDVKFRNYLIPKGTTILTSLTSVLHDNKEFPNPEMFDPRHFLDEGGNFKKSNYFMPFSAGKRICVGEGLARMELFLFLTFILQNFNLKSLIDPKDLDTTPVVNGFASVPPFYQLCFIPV
In short: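 5nM enzyme + 10uM Luciferin-H EGE (=KM), 50mM KPO4; cpd pin-transferred, 10 min 37C; NADPH regen, 60 min 37C; stopped w/ luciferin detection reagent, 20 min; luminescence. Normalized to 57uM ketoconazole (AC100).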

[10] = biological target: Dual specificity protein kinase CLK4 (Homo sapiens) (UniProt Q9HAZ1); experiment: qHTS Assay for Inhibitors of CDC-like Kinase 4 (Kinase-Glo Assay) (AID 1770); conditions: recombinant Clk4, Kinase-Glo ATP depletion luminescence; series mostly up to 66.7 µM; further: on the % scale 0 is the no-effect control and ±100 the full control effect; nearly all actives have a fitted effect of over 65% in size
Chain of Dual specificity protein kinase CLK4 (Homo sapiens) (Q9HAZ1 whole entry, looked up): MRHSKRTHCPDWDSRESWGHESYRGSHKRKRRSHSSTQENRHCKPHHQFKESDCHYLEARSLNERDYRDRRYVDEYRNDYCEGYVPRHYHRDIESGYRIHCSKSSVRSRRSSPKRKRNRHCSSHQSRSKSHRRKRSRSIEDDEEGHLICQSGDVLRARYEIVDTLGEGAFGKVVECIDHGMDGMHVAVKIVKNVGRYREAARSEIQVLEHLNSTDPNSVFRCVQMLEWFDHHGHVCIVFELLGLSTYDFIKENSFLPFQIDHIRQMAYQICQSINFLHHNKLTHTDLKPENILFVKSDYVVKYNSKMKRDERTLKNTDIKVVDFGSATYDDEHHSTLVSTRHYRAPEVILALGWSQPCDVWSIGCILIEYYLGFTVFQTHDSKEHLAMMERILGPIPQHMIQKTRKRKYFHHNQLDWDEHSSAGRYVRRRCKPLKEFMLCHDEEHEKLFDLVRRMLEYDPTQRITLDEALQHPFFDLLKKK
In short: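 Substrate mix (RS peptide 100 uM, ATP 1 uM) dispensed, compound pinned in, then Clk4 added to 25 nM final. Incubated 4.5 h at RT; Kinase-Glo reagent added, luminescence read after 5 min.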

[11] = biological target: Dual specificity protein kinase CLK4 (Homo sapiens) (UniProt Q9HAZ1); experiment: qHTS Assay for Inhibitors of CDC-like Kinase 4 (ADP-Glo Assay) (AID 1771); conditions: recombinant CLK4, ADP-Glo luminescence; series mostly up to 80 µM; further: on the % scale 0 is the no-effect control and ±100 the full control effect; nearly all actives have a fitted effect of over 70% in size
In short: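 25 nM Clk4 with 100 uM RS repeat peptide and 1 uM ATP (final) in buffer with 2 mM MgCl2, 0.5 mM EGTA, 2.5 mM DTT, 0.01% Triton X-100; 1 h at room temperature; ADP-Glo luminescence for ADP formed.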

[12] = biological target: Dual specificity protein kinase CLK4 (Homo sapiens) (UniProt Q9HAZ1); experiment: qHTS Assay for Inhibitors of CDC-like Kinase 4 (ADP-FP Assay) (AID 1795); conditions: Transcreener ADP fluorescence polarization; series mostly up to 50 µM;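 further: recombinant human CLK4 phosphorylating RS repeat peptide at 1 µM ATP; on the % scale 0 is the no-effect control and ±100 the full control effect; nearly all actives have a fitted effect of over 60% in size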
In short: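 Clk4 6.25 nM; RS peptide 100 uM; ATP 1 uM; 25 mM Tris pH 7.5, 10 mM MgCl2; 1 h reaction. ADP detected via antibody/orange tracer FP displacement; TG003 positive control.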

[13] = biological target: Ubiquitin carboxyl-terminal hydrolase 1 (Homo sapiens) (UniProt O94782); experiment: Inhibitors of USP1/UAF1: Pilot qHTS (AID 504865); conditions: purified USP1/UAF1, Ub-rhodamine cleavage fluorescence; series mostly up to 54.9 µM; further: nearly all actives have a fitted effect of over 35% in size; further: potency means the concentration at half of the fitted maximal effect
Chain of Ubiquitin carboxyl-terminal hydrolase 1 (Homo sapiens) (O94782 whole entry, looked up): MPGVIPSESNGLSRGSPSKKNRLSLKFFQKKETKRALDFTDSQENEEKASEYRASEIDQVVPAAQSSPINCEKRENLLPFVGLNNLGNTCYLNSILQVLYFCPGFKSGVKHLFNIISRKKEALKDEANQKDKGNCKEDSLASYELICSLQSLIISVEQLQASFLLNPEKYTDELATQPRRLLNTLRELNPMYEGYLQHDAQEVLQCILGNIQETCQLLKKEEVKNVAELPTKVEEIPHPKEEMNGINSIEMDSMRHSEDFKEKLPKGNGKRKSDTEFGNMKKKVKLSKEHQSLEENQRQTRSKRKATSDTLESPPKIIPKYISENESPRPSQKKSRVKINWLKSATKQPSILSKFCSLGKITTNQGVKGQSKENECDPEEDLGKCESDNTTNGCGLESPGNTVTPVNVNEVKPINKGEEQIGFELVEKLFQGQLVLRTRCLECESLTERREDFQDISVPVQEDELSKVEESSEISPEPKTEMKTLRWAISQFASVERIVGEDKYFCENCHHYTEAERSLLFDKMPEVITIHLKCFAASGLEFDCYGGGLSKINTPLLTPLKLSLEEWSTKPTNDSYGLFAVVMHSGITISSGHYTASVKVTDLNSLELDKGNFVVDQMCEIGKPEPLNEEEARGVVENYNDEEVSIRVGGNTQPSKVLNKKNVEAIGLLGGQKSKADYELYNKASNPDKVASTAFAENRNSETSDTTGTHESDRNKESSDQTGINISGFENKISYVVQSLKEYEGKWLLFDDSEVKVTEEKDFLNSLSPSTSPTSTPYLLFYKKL
In short: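 In 50mM HEPES pH 7.8 containing 0.5mM EDTA, 1mM TCEP, 0.1 mg/ml BSA and 0.01% Tween-20, 1nM USP1/UAF1 is exposed to compound for 15 min, then Ub-Rho (150nM final) is added and fluorescence is read over time.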

[14] = Primary qHTS for small molecule stabilizers of the endoplasmic reticulum resident proteome: Secreted ER Calcium Modulated Protein (SERCaMP) assay (AID 1508630); conditions: SH-SY5Y GLuc-SERCaMP (Gaussia luciferase released on ER calcium loss) secretion, thapsigargin, luminescence; series mostly up to 38.4 µM; further: on the % scale 0 is the no-effect control and ±100 the full control effect
In short: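 GLuc-SERCaMP-expressing SH-SY5Y cells, pretreated 16 h with compound, are challenged with thapsigargin to empty ER calcium stores; after 4 h, coelenterazine is added directly to the medium and luminescence is imaged.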

[15] = biological target: 3',5'-cyclic-AMP phosphodiesterase 4B (Homo sapiens) (UniProt Q07343); experiment: qHTS Assay for Inhibitors of PDE-IV (AID 607; active means well fitted activation curve with a large enough effect in the main read-out, with a control signal flat, not every such curve was filed as active; further: % of control where 0% means no effect); conditions: HEK293 ACTOne CNG channel cells, membrane potential fluorescence; series mostly up to 22.9 µM
Chain of 3',5'-cyclic-AMP phosphodiesterase 4B (Homo sapiens) (Q07343 whole entry, looked up): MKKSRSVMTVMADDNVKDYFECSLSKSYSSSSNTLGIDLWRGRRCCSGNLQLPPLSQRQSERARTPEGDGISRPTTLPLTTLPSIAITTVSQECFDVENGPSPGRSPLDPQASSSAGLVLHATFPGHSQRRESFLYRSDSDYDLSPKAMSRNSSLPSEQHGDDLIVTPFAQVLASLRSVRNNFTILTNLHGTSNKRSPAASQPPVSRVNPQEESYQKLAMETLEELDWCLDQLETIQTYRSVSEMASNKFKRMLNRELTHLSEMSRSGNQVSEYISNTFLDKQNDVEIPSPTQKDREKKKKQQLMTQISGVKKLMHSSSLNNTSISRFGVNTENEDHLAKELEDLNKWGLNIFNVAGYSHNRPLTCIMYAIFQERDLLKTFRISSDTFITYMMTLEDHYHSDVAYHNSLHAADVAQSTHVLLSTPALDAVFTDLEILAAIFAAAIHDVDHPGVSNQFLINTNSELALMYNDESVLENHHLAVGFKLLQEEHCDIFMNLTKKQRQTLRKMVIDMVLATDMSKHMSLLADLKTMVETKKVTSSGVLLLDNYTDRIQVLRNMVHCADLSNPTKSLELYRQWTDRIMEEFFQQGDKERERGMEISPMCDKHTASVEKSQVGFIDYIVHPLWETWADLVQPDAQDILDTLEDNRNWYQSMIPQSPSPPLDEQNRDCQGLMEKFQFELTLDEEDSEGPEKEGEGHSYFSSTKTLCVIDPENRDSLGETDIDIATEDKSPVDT
In short: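 The readout is membrane depolarisation from a cAMP-sensing CNG channel, detected with a potential dye at ex 535/em 590. Cells were HEK293-derived (endogenous PDE-IV) at 1000 cells/well, titrated up to 22.9 uM final.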

[16] = biological target: Cytochrome P450 3A4 (Homo sapiens) (UniProt P08684); experiment: qHTS Assay for Activators of Cytochrome P450 3A4 (AID 885); conditions: recombinant CYP3A4, Luciferin-PPXE luminescence, 60 min; series mostly up to 57.1 µM; further: nearly all actives have a fitted effect of over 65% in size; further: potency means the concentration at half of the fitted maximal effect
Chain of Cytochrome P450 3A4 (Homo sapiens) (P08684 whole entry, looked up): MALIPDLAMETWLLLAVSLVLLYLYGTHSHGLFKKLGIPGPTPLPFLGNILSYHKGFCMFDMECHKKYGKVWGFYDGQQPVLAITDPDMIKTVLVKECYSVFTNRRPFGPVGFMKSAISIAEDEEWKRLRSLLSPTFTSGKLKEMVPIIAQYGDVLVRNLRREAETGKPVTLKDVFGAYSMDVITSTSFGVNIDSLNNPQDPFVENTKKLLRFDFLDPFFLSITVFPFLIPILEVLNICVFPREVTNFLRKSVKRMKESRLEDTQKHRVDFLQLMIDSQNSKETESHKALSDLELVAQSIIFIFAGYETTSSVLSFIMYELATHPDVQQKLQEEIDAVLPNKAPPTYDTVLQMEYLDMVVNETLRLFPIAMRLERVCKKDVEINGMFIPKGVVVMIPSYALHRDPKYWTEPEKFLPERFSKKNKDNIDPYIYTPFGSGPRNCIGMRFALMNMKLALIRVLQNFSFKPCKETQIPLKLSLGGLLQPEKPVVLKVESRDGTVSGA
In short: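 Steps: enzyme/substrate mix dispensed; compound added, 10 min RT; NADPH regeneration solution added, 60 min RT; luciferin detection buffer stops reaction; 20 min later luminescence measured.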

[17] = qHTS Assay for Identification of Small Molecule Agonists for Hypoxia Response Element Signaling Pathway (AID 914; active means well fitted activation curve with a large enough effect in the signal ratio, with a control signal flat, not every such curve was filed as active; the % refers to the signal ratio; further: potency means the concentration at half of the fitted maximal effect; on activation: % of control where 0% means no effect); conditions: ME-180 (cervical carcinoma) HRE-bla reporter, beta-lactamase ratio, CoCl2, 17 h; activation: active compounds read high
In short: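 Cells were plated overnight, pin-dosed with compound in a titration series, co-stimulated with EC50 CoCl2 and incubated 17 hours at 37 degrees Celsius. CCF4 substrate was then loaded, and AC50 values came from the 460nm/530nm ratio.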

[18] = biological target: Cytochrome P450 3A4 (Homo sapiens) (UniProt P08684); experiment: qHTS Assay for Inhibitors and Substrates of Cytochrome P450 3A4 (AID 884); conditions: recombinant CYP3A4, Luciferin-PPXE luminescence; series mostly up to 57.1 µM; further: on the % scale 0 is the no-effect control and ±100 the full control effect; nearly all actives have a fitted effect of over 50% in size
In short: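 20 nM human CYP3A4 with 25 uM Luciferin-PPXE (at KM) in 200 mM KPO4, preincubated 10 min with compound; NADPH regeneration started a 60 min RT reaction. Luciferin detected by luminescence, normalized to 57 uM ketoconazole as full inhibition.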

Cc1noc(C)c1-c1nc(Nc2ccc(F)cc2)c2ccccc2n1
active: Potency [3] 0.251 µM | Potency [9] 3.16 µM
inactive: Potency [1] > 11.4 µM | activity change, negative = inhibition [2] -5.88% | activity change, negative = inhibition [4] 11.3% | activity, negative = inhibition [5] 4.28% | Potency [6] > 46 µM | Potency [7] > 46 µM | Potency [8] | Potency [10] | Potency [11] | Potency [12] | Potency [13] | outcome [14]

CN(C)C(=O)c1ccc(-c2cncnc2Nc2ccccc2)cc1
inactive: Potency [1] > 11.4 µM | activity change, negative = inhibition [2] -7.47% | activity change, negative = inhibition [4] 1.8% | activity, negative = inhibition [5] -6.42% | Potency [6] > 46 µM | Potency [7] > 46 µM | Potency [8] | Potency [15] | Potency [16] | Potency [10] | Potency [11] | Potency [12] | Potency [13] | outcome [14]
active: Potency [3] 31.6 µM

O=c1c(CCc2ccccc2)nc2cnc(N3CCOCC3)nc2n1CCc1ccccc1
inactive: Potency [1] > 11.4 µM | activity change, negative = inhibition [2] 0.172% | activity change, negative = inhibition [4] 6.88% | activity, negative = inhibition [5] -4.94% | Potency [6] > 9.22 µM | Potency [7] > 46 µM | Potency [8] | activation [17] -4.33% | Potency [10] | Potency [11] | Potency [12] | Potency [13] | outcome [14]
active: Potency [3] 25.1 µM

COc1cccc(Cn2c(=O)c(-c3ccc(Cl)cc3)nc3cnc(N4CCN(C)CC4)nc32)c1
inactive: Potency [1] > 11.4 µM | activity change, negative = inhibition [2] 17.8% | Potency [3] | activity change, negative = inhibition [4] 23.1% | activity, negative = inhibition [5] 4.58% | Potency [6] > 9.22 µM | Potency [8] | Potency [15] | Potency [18] | Potency [10] | Potency [11] | Potency [12] | Potency [13] | outcome [14]
active: Potency [16] 15.8 µM

CCNc1ncc2nc(-c3cc(F)cc(F)c3)c(=O)n(CCc3ccccc3)c2n1
inactive: Potency [1] > 11.4 µM | Potency [6] > 9.22 µM | Potency [7] > 46 µM | Potency [8] | Potency [15] | Potency [16] | Potency [10] | Potency [11] | Potency [12] | outcome [14]
active: activity change, negative = inhibition [2] 109% [activator] | Potency [3] 25.1 µM | activity change, negative = inhibition [4] 137% [activator] | Potency [17] 1 µM | Potency [13] 20 µM

N#CCCn1c(=O)c(-c2ccccc2)nc2cnc(Nc3ccccc3)nc21
inactive: Potency [1] > 11.4 µM | activity change, negative = inhibition [2] -19.8% | activity change, negative = inhibition [4] -16.9% | activity, negative = inhibition [5] -23.1% | Potency [8] | Potency [10] | Potency [11] | Potency [12] | Potency [13] | outcome [14]
active: Potency [3] 0.794 µM
